DAX1 inh-1: DAX1 (NR0B1) inhibition, primary screen; hit rate 1.1% among 370,000; inhibition, % at 6.8 µM; AID 652010; HEK293T StAR-luciferase reporter, SF-1/DAX-1 repression relief;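 active means inhibition above the mean over all tested compounds plus 3 SD, cut at about 3.6% in these data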;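 further: higher inhibition means more luminescence from relief of DAX-1 repression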
hcDAF12 agonist: H. contortus DAF-12 activation, primary screen. AID 652067. hit rate 1.4% among 370,000. HEK293 hcDAF-12 lit1-tk-luc reporter, luminescence; 0% DMSO, 100% Δ7-dafachronic acid. activation, % at 6.8 µM;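 active means activation above the mean of all tested compounds plus 3 SD, cut at about 5.5% in these data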
hgDAF-12 ag: agonists of H. glycines DAF-12 nuclear receptor; AID 687014; HEK293 GAL4-hgDAF12 UAS-luciferase reporter, agonist luminescence; normalized to butyrate control; hit rate 1.8% among 370,000; activation, % at 6.8 µM;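 active means activation above a cutoff set at the mean of all screened compounds plus 3 SD, cut at about 10% in these data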
SMARCA2 act: increases SMARCA2 function in MMTV reporter cells; MG213 cells, MMTV-luciferase reporter, dexamethasone, overnight; activation, % at 9.1 µM; hit rate 1% among 370,000; AID 652017; in the data active means activation above about 7.8%
DAX1 inh-2: inhibits human nuclear receptor DAX1. inhibition, % at 6.75 µM. P51843. AID 504766. HEK293 Gal4-DAX1 luciferase reporter, luminescence. hit rate 0.99% among 340,000;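 active means inhibition above the mean over all tested compounds plus 3 SD, cut at about 4.2% in these data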;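 further: inhibition shows as a rise in luminescence from relieved DAX1 repression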
Target sequence (P51843 207-470 limits assumed): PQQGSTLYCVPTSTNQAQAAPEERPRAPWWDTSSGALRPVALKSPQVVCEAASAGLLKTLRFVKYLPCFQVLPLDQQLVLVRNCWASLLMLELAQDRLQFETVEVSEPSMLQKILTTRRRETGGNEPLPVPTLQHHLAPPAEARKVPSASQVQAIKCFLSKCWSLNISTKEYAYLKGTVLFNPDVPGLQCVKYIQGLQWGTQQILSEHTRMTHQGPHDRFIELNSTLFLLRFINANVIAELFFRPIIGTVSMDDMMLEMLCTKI
ssDAF-12 act: activators of S. stercoralis DAF-12 nuclear receptor | HEK293 ssDAF-12/GRIP1 lit1-tk-luc reporter, luminescence; % of 3 µM dafachronic acid response | activation, % at 6.8 µM | hit rate 1% among 370,000;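 active means activation above the mean over all tested compounds plus 3 SD, cut at about 0.9% in these data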
SMARCA2 act conf: confirmation of SMARCA2 (BRM) function activators | shares compounds with SMARCA2 act | MG213 cells, MMTV-luciferase with dexamethasone, luminescence, overnight; MG213 cells expressing E1A, Rb sequestered; DMSO wells 0%, reference activator 100% | activation, % at 9.1 µM | hit rate 30% among 3,500;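 active means activation above its plate's cutoff, the mean activation of tested wells plus 3 SD, cut at about 7.9% in these data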
VP16 Luc act: GAL4-VP16 reporter activation counter-screen | shares compounds with SMARCA2 act | HEK293 GAL4-VP16 pG5luc reporter, luciferase luminescence; scaled: DMSO wells 0%, SAHA wells 100% | activation, % at 9.1 µM | hit rate 41% among 3,500 | AID 686939;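 active means activation above the solvent-only control well mean plus 3 SD, averaged across control plates, cut at about 5.2% in these data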
Large screens that a line does not name were inactive (follow-up assays come after a bar, where shown). Compounds with a hit are over-represented: about 4.8% of the library has one in this group of screens.

O=C(O)CCCC(=O)OCCCc1cc2ccccc2c(=O)o1	none (no result: DAX1 inh-2)
CCOC(=O)[C@]12CCCC=C1N(CCCOC)C(=O)[C@@H]2CC(=O)N1CCCC1	none (no result: DAX1 inh-2)
Cc1cc(/C=N/NC(=O)c2cccs2)c(C)n1-c1ccccc1	none
Nc1[nH]c(C(=O)c2ccccc2)c(-c2cccc3ccccc23)c1C(=O)c1c(-c2ccccc2)[nH]c2ccccc12	none (no result: DAX1 inh-1, SMARCA2 act, DAX1 inh-2)
Cc1ccc2c(c1)C1CS(=O)(=O)N(CCc3ccccc3)C(=O)N1C2 (configuration not stated)	none (no result: DAX1 inh-2)
Cc1cc(=O)[nH]c(SCC(=O)Nc2cccc(C)c2C)n1	none (no result: DAX1 inh-2)
Cc1ccc(-c2cccc(NC(=O)C3C4C=CC(C4)C3C(=O)O)c2)o1 (configuration not stated)	SMARCA2 act 9.4 | SMARCA2 act conf inactive | VP16 Luc act inactive
COc1ccccc1NS(=O)(=O)c1cc(NC(=O)/C=C/c2cccs2)ccc1N1CCOCC1	SMARCA2 act 17.7 | SMARCA2 act conf 9.2 | VP16 Luc act inactive
O=c1c2cc(F)ccc2sn1-c1ccccc1Cl	SMARCA2 act 9.0 | SMARCA2 act conf inactive | VP16 Luc act inactive
CCN(CC)CCn1c(=S)[nH]c2cc3c(cc2c1=O)OCO3	SMARCA2 act 8.7 | SMARCA2 act conf inactive | VP16 Luc act inactive
COCCNC(=O)CN1CCCCCC1	SMARCA2 act 8.3 | SMARCA2 act conf inactive | VP16 Luc act inactive
CN(Cc1ccccc1)C(=O)OCc1cn(Cc2cc(F)ccc2F)nn1	none (no result: DAX1 inh-2)
C/C(=N\NC(=O)Cc1c(C)[nH][nH]c1=O)c1ccc(Cl)c(Cl)c1	SMARCA2 act 8.0 | SMARCA2 act conf inactive | VP16 Luc act inactive
CCOC(=O)c1csc(-c2ccc3c(c2)CCO3)n1	SMARCA2 act 16 (no result: DAX1 inh-2) | SMARCA2 act conf inactive | VP16 Luc act 6.7
CCN(CC)CCNc1nc2cc(OC)c(OC)cc2c2nc(-c3ccccc3)nn12	SMARCA2 act 9.7 | SMARCA2 act conf 26 | VP16 Luc act inactive
CC(=O)NC1C(=O)N=C(SCC(=O)NCc2ccccc2)NC1=O (configuration not stated)	SMARCA2 act 10.5 | SMARCA2 act conf inactive | VP16 Luc act inactive
O=C1c2cccc3cccc(c23)C(=O)N1c1cccnc1	SMARCA2 act 8.5 | SMARCA2 act conf inactive | VP16 Luc act inactive
COc1cccc(-c2nn3c(-c4ccccn4)nnc3s2)c1	SMARCA2 act 8.7 | SMARCA2 act conf inactive | VP16 Luc act inactive
O=C(N[C@H](C(=O)N1CCC[C@H]1C(=O)NCc1ccccc1)c1ccccc1)c1ccc(Cl)cc1Cl	none (no result: DAX1 inh-2)
COC(=O)c1ccc(NC(=S)Nc2ccc(O)cc2)cc1	none
COc1ccc2nc(-c3ccco3)c(-c3ccco3)nc2c1	SMARCA2 act 10.8 | SMARCA2 act conf inactive | VP16 Luc act 9.2
Cc1cc(C(=O)N/N=C/c2cccc(Cl)c2Cl)no1	SMARCA2 act 10.7 | SMARCA2 act conf inactive | VP16 Luc act 8.8
Cc1cc2nc(-c3cccc(Br)c3)c(Cc3cccc(Cl)c3)n2c(C)c1Br	none (no result: DAX1 inh-2)
COC(=O)C1=C(C)NC(=S)NC1c1ccc(Br)cc1 (configuration not stated)	none (no result: DAX1 inh-2)
COc1cc2ccccc2cc1C(=O)Nc1ccc(N2CCN(C)CC2)cc1	hgDAF-12 ag 12.7, SMARCA2 act 18.6 | SMARCA2 act conf 9.7 | VP16 Luc act 8.8
COc1ccc(S[C@]2(C(=O)N3CCCC3)CC(=O)N(S(=O)(=O)c3ccc(F)cc3)[C@@H]2c2ccc(OC)cc2)cc1	none (no result: DAX1 inh-2)
CCCCOC(=O)c1nnc(-c2ccc(Cl)cc2)o1	none
COc1cc(-c2cc(NC=O)c3ncc(-c4ccccc4)n3c2)cc(OC)c1OC	none (no result: DAX1 inh-2)
CCCCCCNC(=O)C1CSCCS(=O)(=O)N1Cc1ccc(F)cc1 (configuration not stated)	none (no result: DAX1 inh-2)
CC(=O)c1cnc2cc(-c3ccc(C)cc3)nn2c1C	SMARCA2 act 10 | SMARCA2 act conf inactive | VP16 Luc act 9.9
C/C(=N\NC(N)=S)c1ccccc1	SMARCA2 act 8.0 | SMARCA2 act conf inactive | VP16 Luc act inactive
N/N=C(/Cc1nc2ccccc2[nH]1)c1ccc([N+](=O)[O-])cc1	SMARCA2 act 8.2 | SMARCA2 act conf inactive | VP16 Luc act 5.9
COc1ccc(CN2CN3Cc4cc(OC)ccc4C3CS2(=O)=O)cc1 (configuration not stated)	none (no result: DAX1 inh-2)
COc1ccc(C2CC(=O)N(C)c3ccccc3S2)cc1OC (configuration not stated)	SMARCA2 act 10.3 | SMARCA2 act conf 11.9 | VP16 Luc act 9.6
Cc1cc(C)cc(NS(=O)(=O)c2c(C(=O)N3CCOCC3)c(C)n(C)c2C)c1	SMARCA2 act 10.1 | SMARCA2 act conf inactive | VP16 Luc act inactive
O=C(/C=C/c1ccccc1[N+](=O)[O-])NCCN1C(=O)S/C(=C\c2ccc(F)cc2)C1=O	none
CC(=O)Cc1nsc(Nc2ccccc2)n1	none
COc1ccc(C(=O)OCC(=O)c2ccc3c(c2)NC(=O)CO3)cc1OC	SMARCA2 act 8.6 | SMARCA2 act conf inactive | VP16 Luc act inactive
COC(=O)[C@]12C[C@H](CC(=O)NCC3CCCCC3)C(=O)N(Cc3ccccc3)C1=C[C@H](C1CCCC1)O[C@@H]2C	none (no result: DAX1 inh-2)
CN1C(=O)[C@@]2(O[C@H]3C=CC=CN3C3=C2C(=O)CCC3)c2cc([N+](=O)[O-])ccc21	none (no result: DAX1 inh-2)
CCOC(=O)Nc1ccc2c(c1)C(=NNC(=S)NC)c1ccccc1-2	SMARCA2 act 9.8 | SMARCA2 act conf 16 | VP16 Luc act 8.4
CCOC(=O)[C@@H]1CSCCS(=O)(=O)N1C(=O)[C@H](Cc1ccccc1)NC(=O)OC(C)(C)C	none (no result: DAX1 inh-2)
CCc1c(-c2ccccc2Br)ncn1CCc1ccccc1OC	none (no result: DAX1 inh-2)
CC(C)(C)S(=O)(=O)N1Cc2cc(CO)ccc2[C@@H]1CCO	none (no result: DAX1 inh-2)
CCN(CC)S(=O)(=O)c1ccc(NC(=O)c2ccccn2)cc1	SMARCA2 act 9.8 | SMARCA2 act conf inactive | VP16 Luc act 8.5
O=C(NC1CCCC1)C(c1ccc(F)cc1)N1CCC(O)(c2ccc(Cl)cc2)CC1 (configuration not stated)	SMARCA2 act 12.8 (no result: DAX1 inh-2) | SMARCA2 act conf inactive | VP16 Luc act inactive
O=C1C(=Cc2ccco2)CCCC1=Cc1ccco1	SMARCA2 act 8.1 | SMARCA2 act conf 16 | VP16 Luc act 7.2
CC(C)c1[nH]nc2c1C(c1ccc3c(c1)OCO3)NC2=O (configuration not stated)	none (no result: DAX1 inh-2)
CN(C(=O)CNC(=O)c1ccccc1OCC(=O)Nc1ccc(Br)cc1)c1ccccc1	none (no result: DAX1 inh-2)
CC(=O)NCCc1ccc(C(=O)COC(=O)c2cccn2C)cc1	SMARCA2 act 9.2 | SMARCA2 act conf inactive | VP16 Luc act inactive
O=C(NCc1ccccc1)[C@H]1CCCN1C(=O)[C@H]1CCCN1C(=O)N1CCCCC1	none (no result: DAX1 inh-2)
COC(=O)[C@]12C[C@H](CC(=O)N3CCSCC3)C(=O)N(CCC3=CCCCC3)C1=C[C@H](C(C)(C)C)O[C@@H]2C	none (no result: DAX1 inh-2)
